According to PubChem BioAssay AID2288 (National Center for Advancing Translational Sciences (NCATS), 2010):
The whole screen tested about 340,000 compounds, of which fewer than 10 were called active. Inconclusive results (about 2%) are left out. The call rests on the fitted dose curve; in most records, active means well fitted curve in the direction sought with a large enough effect; inconclusive means small, poorly fitted or top-dose-only effect, or another doubt; inactive means no such curve, though single readings can be large or run the other way. These entries were drawn from the full list.

assay: qHTS Assay for Modulators of miRNAs and/orActivators of miR-21; conditions: HeLa miR-21 FLuc reporter, luciferase, 48 h; series mostly up to 38.3 µM;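 further: miR-21 action dims this reporter so a rising signal means less miR-21 action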
How it was run: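 Luminescence from a firefly luciferase reporter carrying a miR-21 binding site downstream, stably expressed under a CMV promoter in HeLa cells that make miR-21 endogenously, reports miRNA modulation after 48 h compound exposure up to approximately 40uM final.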

outcome, inactive:
CC(C)Oc1ccc(CNC(=O)C2CCN(c3nc4ccccc4n(C)c3=O)CC2)cc1
CC(C)c1ccc(NS(=O)(=O)c2ccc3[nH]cc(C(=O)NC4CCCC4)c(=O)c3c2)cc1
Cc1ccc(-n2nc(C)c3c(C)cc(=O)n(CC(=O)Nc4ccc(C(C)C)cc4)c32)cc1
O=C(NCCCO)c1nn(-c2ccc(Cl)cc2)nc1CO
COc1ccccc1CNC(=O)CCCn1c(=O)c2ccccc2n(CC(=O)Nc2ccc(C)cc2Cl)c1=O
COc1cccc(-n2c(=O)c3c(C)c(C(=O)N(C)C)sc3n(Cc3cccc(C)c3)c2=O)c1
CCOc1cccc2sc(N3CCN(C(=O)C4CC4)CC3)nc12
CCc1nn(CC(=O)N2CCN(c3ccc(Cl)cc3)CC2)c(=O)c2cc3occc3n12
CSc1ncc(C(=O)NCc2ccccc2Cl)c(C(F)(F)F)n1
COc1ccc(CC(=O)Nc2nnc3n2CCS3)cc1OC
Cc1ccc(-c2nn(CCC(=O)Nc3ccc(Cl)c(Cl)c3)c(=O)c3ccccc23)cc1
CCC(=O)Nc1ccccc1-c1nc2ccccc2n(CC(=O)Nc2ccc(C)c(C)c2)c1=O
CCN1CCc2nc3sc(C(=O)Nc4ccccc4OC(F)(F)F)c(N)c3cc2C1
CCOC(=O)c1cc(NC(=O)c2ccc(F)cc2)c(=O)n2c1oc1ccccc12
CCOc1ccc(N(CC)S(=O)(=O)N2CCCC(C(=O)NCc3ccc(SC)cc3)C2)cc1 (stereo not given)
COc1ccc(CNC(=O)CSc2n[nH]c(-c3ccc(F)cc3)n2)cc1
COc1ccc(CN2C(=O)C(NC(=O)c3cccc(C)c3)(C(F)(F)F)N=C2c2ccccc2)cc1 (stereo not given)
Cc1c(Cl)cccc1NC(=O)C(=O)NCCc1csc2nc(-c3ccccc3F)nn12
COCCNC(=O)CSc1c(C)cnc2c1c(=O)n(C)c(=O)n2C
O=C(c1ccccc1F)N1CCC(c2nc3c(nnn3Cc3cccc(F)c3)c(=O)[nH]2)CC1
COc1ccc(OC)c(NC(=O)CSC2=Nc3ccccc3C3=NC(CC(=O)NCc4ccc(F)cc4)C(=O)N23)c1 (stereo not given)
COc1ccccc1-c1nnc(SCC(N)=O)o1
COc1cc(NS(=O)(=O)c2ccc3c(c2)OCC(C(=O)N2CCCC2)O3)cc(OC)c1 (stereo not given)
Cc1ccc(C)c(NC(=O)CSC2=Nc3ccccc3N=C(c3ccc(F)cc3)C2)c1
Cc1cc(C)cc(NC(=O)Cc2csc(C)n2)c1
CCc1nccn1S(=O)(=O)c1cc(Br)ccc1Br
CC(=O)Nc1ccc(NC(=O)CSc2nnc3c4cc(Br)ccc4n(C)c3n2)cc1
Cc1ccc(C)c(CNC(=O)c2cc3ccccn3n2)c1
Cc1ccc(C)c(Cn2c(C)c(CNCc3ccc(F)cc3)c(C(=O)O)c2C)c1
CCOC(=O)c1ccc(NC(=O)CSc2nc3c([nH]c4ccccc43)c(=O)n2C)cc1
CCc1ccc(-n2nnc(-c3nc(-c4ccccc4)no3)c2C)cc1
O=C(NCCCN1CCN(c2cccc(Cl)c2)CC1)c1nnc(Cc2ccc(F)cc2Cl)o1
CCNC(=O)CC1C(=O)N(c2ccc(F)cc2)C(=O)N1Cc1ccc(C)cc1 (stereo not given)
CCOC(=O)c1[nH]c(C)c(CCC(=O)NCc2ccccc2C)c1C
COc1ccc(NC(=O)COCc2cc(-c3ccco3)on2)cc1
O=C(CCSCc1cccc(F)c1)NCc1ccccc1
CN(Cc1ccccc1)c1ccc(-c2nc(-c3ccccc3)no2)cc1[N+](=O)[O-]
Cc1ccc(C(=O)Nc2cc3c(cc2N2CCCC2)n(C)c(=O)c(=O)n3C)cc1
CCCOC(=O)c1c(NC(=O)c2cc3nc(-c4ccc(OC)cc4)cc(C(F)(F)F)n3n2)sc2c1CCCC2
Cc1ccc(-c2nc(CS(=O)(=O)CC(=O)NCc3ccccc3Cl)c(C)o2)cc1
Cc1nn(C(C)C(=O)NCCc2ccccc2)c(=O)c2c1sc1ccccc12 (stereo not given)
CCN(C(=O)Cn1cc(S(=O)(=O)N2CCN(c3ccccc3F)CC2)c2ccccc2c1=O)c1ccc(C)c(C)c1
CCOC(=O)c1cccc(NC(=O)c2cc(S(=O)(=O)N3CCCC(C)C3)cn2C)c1 (stereo not given)
COc1ccc(-c2[nH]c3c(c2-c2c(-n4cccc4)n(C)c(=O)n(C)c2=O)c(=O)n(C)c(=O)n3C)cc1
O=c1c2cccnc2n(Cc2cccc(F)c2)c(=O)n1Cc1ccccc1Cl
Cc1ccc(-c2nc(Cn3c(=O)cc(-c4ccccc4)c4c(C)nn(C)c43)c(C)o2)cc1
COC(=O)c1c(NC(=O)C(C)Oc2ccc(Cl)c(C)c2)sc(C)c1C (stereo not given)
Cc1cccc(Cn2c(SCc3ccc(C(=O)N4CCC(C)CC4)cc3)nc3ccncc32)c1
CCc1cnc2c(c1SCC(=O)c1ccccc1)c(=O)n(C)c(=O)n2C
CC(C)c1ccc(NC(=O)c2ccc(Cn3nc(N4CCN(c5ccccc5)CC4)ccc3=O)o2)cc1
Cc1ccc(-c2nnc3c4ccccc4c(C)nn23)cc1NC(=O)c1cccc(Br)c1
CC(=O)c1ccc(NC(c2ccc(F)cc2)c2nnc(-c3ccccc3)o2)cc1 (stereo not given)
CCN(C(=O)Cn1cnc2sc(C)c(S(=O)(=O)N3CCN(c4ncccn4)CC3)c2c1=O)c1ccccc1F
Cc1cccc(N2CCN(C3=C(c4ccccc4)C(=O)c4ccccc43)CC2)c1C
COc1cccc(NC(=O)c2csnn2)c1
N#C/C(=C\c1cccc(F)c1)c1nc(-c2cc3c(ccc4ccccc43)oc2=O)cs1
CC(=O)c1ccc(NC(=O)C2CCN(S(=O)(=O)c3c(C)noc3/C=C/c3ccc(C)cc3)CC2)cc1
CCOc1ccccc1C(=O)NC1(C(F)(F)F)C(=O)Nc2c1c(=O)[nH]c(=O)n2-c1ccc(F)cc1 (stereo not given)
O=C1CN(C(=O)Nc2ccccc2C(F)(F)F)C(c2ccccc2)c2c(sc3c2CCCC3)N1 (stereo not given)
O=C1OC(C(=O)Nc2cccc(Br)c2)Cc2ccccc21 (stereo not given)
